IL1B secr inh = inhibitors of inflammasome signaling (IL-1 beta secretion); THP-1 LPS/ATP IL-1B secretion, AlphaLISA, 16 h; active compounds read low; activity change, % at 57.5 µM; 360,000 compounds, 4.7% hits; AID 743279; in the data active = activity change below about -50%; inconclusive = mostly about -30% to -49%
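THP-1 cells pretreated 1 hr with compounds (up to 57.5 uM final), then stimulated with LPS (250 ng/mL final) plus ATP (1.25 mM final); secreted IL-1B measured by AlphaLISA after 16 hr, decreased signal indicating inhibition.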
HT1080 IDH1KD tx = kills HT-1080 cells with IDH1 knockdown. HT-1080 IDH1 knockdown viability, ATP luminescence, 48 h. AID 686971. Potency, µM (doses to about 46.1 µM), for inactives: top-dose activity, negative = toxicity, actives largely listed as cytotoxic. 360,000 compounds, 2% hits;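 note: potency is the fitted concentration of half-maximal effect; 0% = DMSO wells and -100% = cell-free medium wells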
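Viability of IDH1-knockdown HT-1080 fibrosarcoma cells was assessed by CellTiter-Glo after 48 h at 37 °C with titrated compound; concentration-effect curves were classified by fit quality and response size.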
DT40 TDP1 CPT = DT40-hTDP1 cell growth loss with CPT; 420,000 compounds, 12% hits; chicken DT40 Tdp1-/-;hTDP1 cells + 20 nM CPT, ATP luminescence, 48 h; Potency, µM (titrated, usually from 46.2 µM), for the others: at the top dose activity change, negative = growth inhibition, hits mostly inhibitors; note: potency is the fitted concentration of half-maximal effect; nearly all actives have a fitted effect of over 55% in size
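Chicken DT40 Tdp1-/- cells stably complemented with human TDP1 were seeded at 400 cells/well in medium containing 20 nM camptothecin, exposed to pin-transferred compounds, and grown at 37 °C for at least 48 hr. Viability was read as ATP luminescence.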
HT1080-NT tox = kills 2HG-producing HT-1080-NT fibrosarcoma cells; 360,000 compounds, 1.6% hits; HT-1080-NT fibrosarcoma viability, CellTiter-Glo ATP luminescence, 48 h; Potency, µM (highest dose often 46.1 µM), for the others: at the highest dose activity, negative = less viability, actives largely listed as cytotoxic; AID 686970;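 note: NT is the 2HG producing partner of a matched IDH1 knockdown line; potency is the fitted concentration of half-maximal effect; 0% = DMSO-treated cells and -100% = media-only wells without cells; nearly all actives have a fitted effect of over 55% in size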
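Read-out is CellTiter-Glo luminescence after 10 minutes at room temperature, following 48 hours' compound treatment of HT-1080-NT cells (750 cells/well, RPMI, 5% FBS, 37 degrees C).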
uPA generation = blocks generation of uPA at the cell surface; cell surface uPA generation assay, qHTS; Potency, µM (highest dose often 38.3 µM), for the others: at the top dose activity change, negative = inhibition, actives largely listed as inhibitors; 330,000 compounds, 0.31% hits; AID 540303; active = well fitted inhibition curve with a large enough effect; inconclusive = small, poorly fitted or top-dose-only effect; inactive = no such curve, though single readings can be large or run the other way; tested in mouse RAW 264.7 cells; note: potency is the fitted concentration of half-maximal effect; nearly all actives have a fitted effect of over 55% in size
TDP1 cell noCPT = qHTS for Inhibitors of human tyrosyl-DNA phosphodiesterase 1 (TDP1): qHTS in cells in absence of CPT; DT40 Tdp1-/- hTDP1 cells, no CPT, ATP luminescence, 48 h; Potency, µM (series often up to 46.2 µM), for inactives: at the highest dose activity change, negative = growth inhibition, usual class: inhibitors; 420,000 compounds, 15% hits; AID 686978, 2013; note: potency is the fitted concentration of half-maximal effect; nearly all actives have a fitted effect of over 55% in size
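A cellular qHTS used chicken DT40 cells lacking endogenous Tdp1 but carrying stably transfected human TDP1. Compounds were applied without camptothecin, and cell growth kinetics were judged by ATP-dependent luminescence after ≥48 hr.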
Numbers without * were called inactive; u = inconclusive; x = no result shown; [ ] = another dose, or the depositor's remark. An excerpt weighted towards active compounds, which were near 19% of everything screened. Unless noted, calls come from the whole dose curve; as a rule, active = well fitted curve in the direction sought with a large enough effect; inconclusive = small, poorly fitted or top-dose-only effect, or another doubt; inactive = no such curve, though single readings can be large; an effect the other way counts as inactive or inconclusive. Unless noted, % is set by controls: 0 for no effect and ±100 for the full control effect.

SMILES	IL1B secr inh	HT1080 IDH1KD tx	DT40 TDP1 CPT	HT1080-NT tox	uPA generation	TDP1 cell noCPT
COc1ccc(-c2noc(CCC(=O)NCc3cccnc3)n2)cc1	1.7	-0.3%	u	4.8%	-3.0%	-28.4%
COc1ccc(NC(=O)CSCC(=O)N(C)Cc2ccc3c(c2)OCCO3)cc1	18.2	8.6%	-3.8%	6.6%	-1.7%	-8.5%
O=C(CN1C(=O)c2ccccc2S1(=O)=O)NC1CCCC1	-1.5	12.2%	-6.9%	-0.9%	14.7%	-0.4%
CC(NC(=O)C1=CC=CN2CCS(=O)(=O)N=C12)c1ccc(Cl)cc1Cl (stereo not drawn)	-9.6	-0.8%	-25.8%	-4.2%	-0.2%	u
COc1cccc(-c2csc(N3CCN(C(=S)Nc4cccc(Cl)c4)CC3)n2)c1	-80.9*	u	-15.4%	u	-18.6%	-24.6%
CCN1C(=O)[C@H]2[C@@H](c3ccc(C(F)(F)F)cc3)N[C@]3(CCCN(Cc4cccn4C)C3=O)[C@H]2C1=O	-5.8	3.1%	u	-13.0%	x	u
CC(Oc1ccccc1F)C(=O)NNC(=O)c1ccc(F)c(S(=O)(=O)N2CCOCC2)c1 (stereo not drawn)	10.3	4.4%	12.5%	2.2%	9.3%	2.2%
O=P(c1ccccc1)(c1ccccc1)c1nc(-c2ccccc2)oc1NCc1ccccc1	-14.2	4.9%	u	-2.5%	-8.9%	18.4µM*
CCn1c(SCc2c(F)cccc2Cl)nnc1-c1ccco1	u	-4.1%	u	4.6%	-14.0%	18.4µM*
CCCCCCCCN1[C@@H](CC(=O)OCC)c2cc(C(F)(F)F)ccc2S1(=O)=O	28.1	12.0%	u	0.0%	5.1%	16.4µM*
CC[C@]1(C(=O)OC)[C@H]2C(=O)N(C)C(=O)[C@H]2[C@H]2CN=C(SC)N21	17.6	4.4%	3.9%	6.0%	3.9%	-3.6%
COC(=O)c1c(C)nc2ccccc2c1C(=O)O	-3.5	19.0%	13.5%	6.6%	-0.5%	-14.2%
Cc1cccc(OCCC(=O)Nc2ccc(C)c(S(=O)(=O)N3CCCCC3)c2)c1	-71.9*	-19.4%	u	-20.6%	-13.6%	20.6µM*
COc1ccc(OC)c(CNC(=O)c2nn(C)c3c2CS(=O)(=O)c2ccccc2-3)c1	-1.8	11.5%	3.6%	5.5%	-14.7%	-19.1%
COc1ccc2c(c1)CC(C(=O)NCCN1CCN(c3cccc(Cl)c3)CC1)CO2 (stereo not drawn)	x	x	16.4µM*	x	x	14.6µM*
COCC(C)OC(=O)C(C#N)c1nc2ccccc2nc1N1CCN(Cc2ccccc2)CC1 (stereo not drawn)	-55.9*	14.4%	u	7.5%	-4.9%	u
C=C[C@H](CC(C)C)N(Cc1ccccc1)S(=O)(=O)N(Cc1ccc(OC)cc1)[C@H](C=C)CC(C)C	13.3	8.2%	u	14.4%	7.3%	13µM*
O=C(NC(=S)N1CCN(c2nc(-c3ccccc3)cs2)CC1)c1cncc(Br)c1	51.3	-15.5%	10.3µM*	-15.7%	0.3%	u
CCc1ccc(C2=CC(c3cccc(Br)c3)n3nnnc3N2)cc1 (stereo not drawn)	x	x	18.4µM*	x	x	14.6µM*
COc1ccc(-c2csc(NC(=O)CSc3nc(C)cs3)n2)cc1	34.4	4.8%	-29.9%	14.2%	-1.7%	u
C[C@]12C=CC(=O)C=C1CC[C@@H]1[C@@H]2[C@@H](O)C[C@@]2(C)[C@H]1CC[C@]2(O)C(=O)CO	-54.8*	27.2%	u	48.0%	-17.4%	u
COc1ccc(S(=O)(=O)N2CCCOC2CNC(=O)C(=O)NCc2ccccc2C)cc1 (stereo not drawn)	-18.5	-0.1%	-18.8%	4.0%	x	-27.6%
CN(CCOc1ccccc1)c1ccc(S(=O)(=O)N2CCCCC2)cn1	-29.2	1.9%	u	-3.0%	-2.2%	20.6µM*
COc1ccc(-n2ccnc(NCCc3ccccc3)c2=O)cc1OC	x	x	u	x	x	20.6µM*
Cc1onc(-c2ccccc2Cl)c1C(=O)O/N=C(\N)c1ccc([N+](=O)[O-])o1	-18.0	-15.1%	18.4µM*	u	4.47µM*	23.1µM*
SMILES	IL1B secr inh	HT1080 IDH1KD tx	DT40 TDP1 CPT	HT1080-NT tox	uPA generation	TDP1 cell noCPT
O=Nc1c(-c2ccccc2)[nH]n(-c2ccccc2)c1=O	-17.9	u	3.3%	-8.2%	-2.1%	u
Cc1ccc2ncc(C(=O)NCc3ccccc3Cl)c(=O)n2c1	x	x	-21.4%	x	x	-3.5%
COc1ccccc1NC(=O)Cn1c(=O)n(CC2CCC(C(=O)NCCc3ccccc3)CC2)c(=O)c2ccccc21 (stereo not drawn)	x	x	18.4µM*	x	x	u
COC1=C(Nc2ccc(C)cc2)C(=O)c2ccccc2C1=O	-76.5*	-15.0%	u	-19.7%	-4.2%	16.4µM*
Cc1ccc(C)c(Cn2cnc3c(cnn3C(C)(C)C)c2=O)c1	-26.9	u	-112.5%	-12.1%	7.6%	18.4µM*
CC(=O)N1N=C(c2cccc([N+](=O)[O-])c2)OC1c1cccc(Br)c1 (stereo not drawn)	40.3	15.6%	-3.7%	-0.2%	-3.4%	u
CC1CN(CC(=O)N2CCN(Cc3nccn3C)CC2)Cc2cc(Cl)ccc2O1 (stereo not drawn)	x	x	5.1%[9.04 µM]	x	x	-2.7%
COc1cc(Cl)c(C)cc1NC(=O)C1CCCN(c2ncnc3onc(-c4ccc(F)cc4)c23)C1 (stereo not drawn)	x	x	14.6µM*	x	x	8.2µM*
Cc1cc(C(=O)CSc2ncccn2)c(C)n1Cc1ccco1	6.3	5.7%	-0.9%	13.4%	-5.5%	-16.6%
CC(=O)Nc1ccc(NC(=O)c2ccc(Cl)c(S(=O)(=O)N3CCc4ccccc43)c2)cc1	20.4	2.0%	u	-6.7%	-6.3%	4.61µM*
O=C(c1ccncc1)N1CCC2(CCCN(Cc3nccs3)C2)CC1	x	x	11.7%	x	x	-2.2%
COc1cc(N2CCCC2)c(OC)cc1C=O	-25.8	-16.9%	u	-9.9%	12.7%	u
Cc1ccc(C2=CSC3=NNC4(CCCCC4)NN23)cc1	0.2	-15.8%	u	-6.5%	-9.7%	23.1µM*
CC(C)c1ccc(C(C)NC(=S)NC2CCCCC2)cc1 (stereo not drawn)	0.0	-1.3%	18.4µM*	-3.3%	0.7%	4.61µM*
